In PubChem BioAssay:
Calls of active or inactive are those of the source.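 Rule for the calls, unless noted: active = fluorescence slope higher than the sample average by over 3 SD (cut at about -0.22 in these data, passing the limit was not always enough); inactive = the rest.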 Where a SMILES comes first, the peptide text is derived from it.

Columns and labels:
[1] = inhibitors of TNFa-induced NFkB p65 translocation, primary screen, imaging, HUVEC, MLSMR starter and 10KST1 sets (AID 438;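 active = inhibition above 20% together with a positive visual image hit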;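 note: compound added about 3h40 before a 20 min TNFalpha stimulation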;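 for inhibition: signal is the nuclear over cytoplasmic p65 intensity ratio per well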); conditions: HUVEC TNFa-induced p65 nuclear translocation; cell count: measured here: nuclei count (cytotoxicity indicator), at 2.08 µM; inhibition: at 2 µM, stronger effect = higher value, 0% TNFa-plus-vehicle, 100% no-TNFa wells
[2] = inhibitors of mutant huntingtin aggregation, primary screen, imaging, exon1htt(103Q)mCFP cells, high-content imaging (AID 483;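 active = visual image review flags a hit and inhibition of aggregation exceeds 20%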;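 note: compound exposure lasted 3 days before fixation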;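 for nuclei count: percent of the per-plate median nuclei count of sample wells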); conditions: exon1htt(103Q)mCFP cell line, aggregate imaging, at 2 µM; inhibition of aggregation: stronger effect = higher value; nuclei count: measured here: cell count, toxicity
[3] = inhibitors of E-selectin induction by TNFa, primary screen, imaging, HUVEC, immunofluorescence, MLSMR starter and 10KST1 sets (AID 487;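 active = visually confirmed hit in the image check and inhibition above 20%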;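 for inhibition: signal is fraction of cell area covered by stained E-selectin grains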;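 for nuclei count: 100% = median nuclei count of all wells on the same plate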); conditions: HUVEC TNFalpha-induced E-selectin immunofluorescence imaging, at 2 µM; inhibition: stronger effect = higher value; nuclei count: measured here: cell number, toxicity
[4] = target: Voltage-gated potassium channel subunit beta-2 (Rattus norvegicus) (UniProt P62483); assay: KvBeta enzyme negative modulators, primary screen, biochemical, NADPH fluorescence (AID 622); conditions: recombinant KvBeta, 4-cyanobenzaldehyde reduction, at 10 µM, stronger effect = higher value;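 note: slope of raw intensity against log time taken from 70 to 1610 s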
Chain of Voltage-gated potassium channel subunit beta-2 (Rattus norvegicus) (P62483 whole entry, looked up): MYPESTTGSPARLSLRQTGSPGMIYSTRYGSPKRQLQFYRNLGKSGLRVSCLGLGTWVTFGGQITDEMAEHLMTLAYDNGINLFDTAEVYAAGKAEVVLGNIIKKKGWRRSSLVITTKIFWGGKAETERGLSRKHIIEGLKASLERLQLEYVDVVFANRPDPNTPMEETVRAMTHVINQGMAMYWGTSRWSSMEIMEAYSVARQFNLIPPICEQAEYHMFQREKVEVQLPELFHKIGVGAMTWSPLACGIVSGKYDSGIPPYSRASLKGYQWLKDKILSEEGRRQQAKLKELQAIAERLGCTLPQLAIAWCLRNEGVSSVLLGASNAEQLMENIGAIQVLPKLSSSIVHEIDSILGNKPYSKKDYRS

[5] = target: Voltage-gated potassium channel subunit beta-2 (Rattus norvegicus) (UniProt P62483); assay: KvBeta positive modulators, primary screen, biochemical, NADPH fluorescence (AID 623;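 active = NADPH fluorescence slope more negative than the mean of all samples by about 3 SD, 99.7% confidence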;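 note: fluorescence intensity change per second fitted from 20 to 320 s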); conditions: Recombinant KvBeta, NADPH fluorescence decrease slope, 10 min; at 10 µM; stronger effect = lower value
[6] = target: Alpha-2C adrenergic receptor (Homo sapiens) (UniProt P18825); assay: modulators of alpha2C/GIRK thallium flux, primary screen, cell-based, HEK293 alpha2C/GIRK1/2 (AID 624;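 active = fluorescence slope after compound addition differing from the mean of all screened samples at 99.7% confidence, in either direction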;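 note: slope of fluorescence ratio to pre-addition baseline per second over 15 to 24 s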); conditions: thallium flux BTC fluorescence, at 10 µM, actives lie on both sides
Chain of Alpha-2C adrenergic receptor (Homo sapiens) (P18825 whole entry, looked up): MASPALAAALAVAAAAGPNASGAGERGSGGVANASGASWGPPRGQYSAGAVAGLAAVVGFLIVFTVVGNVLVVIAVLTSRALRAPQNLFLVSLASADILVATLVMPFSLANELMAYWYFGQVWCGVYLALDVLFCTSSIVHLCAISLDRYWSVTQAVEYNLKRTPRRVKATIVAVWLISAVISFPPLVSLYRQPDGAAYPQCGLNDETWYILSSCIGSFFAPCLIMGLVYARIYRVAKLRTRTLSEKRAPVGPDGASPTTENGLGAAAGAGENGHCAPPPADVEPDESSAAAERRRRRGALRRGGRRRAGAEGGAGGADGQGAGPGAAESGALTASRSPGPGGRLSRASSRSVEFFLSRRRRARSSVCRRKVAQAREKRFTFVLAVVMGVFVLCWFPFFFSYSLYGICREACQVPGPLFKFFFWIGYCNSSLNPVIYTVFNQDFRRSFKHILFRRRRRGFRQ

[7] = inhibitors of Sendai virus-induced IRF3 signaling, primary screen, TLR/RLR signaling modifier project, cell-based, Sendai virus stimulus, luciferase, 10K MLSCN set (AID 602276;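 active = inhibition at or above 50% at 10 µM; inactive = inhibition below 50%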;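 note: firefly luciferase from ISG56 promoter only with Renilla not read in this screen; 0% = Sendai virus plus DMSO and 100% = medium plus DMSO without virus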); conditions: HEK293 RL24 IRF3 luciferase reporter, at 10 µM, stronger effect = higher value
[8] = inhibitors of poly I:C-induced TLR3 signaling, primary screen, cell-based, poly I:C stimulus, luciferase, 10K MLSCN set (AID 602277;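 active = inhibition of the reporter signal at or above 50%; inactive = inhibition below 50%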); conditions: HEK293-TLR3 RL24 IRF3 luciferase reporter, at 10 µM, stronger effect = higher value

SMILES | cell count [1] | inhibition [1] | inhibition of aggregation [2] | nuclei count [2] [%] | inhibition [3] | nuclei count [3] [%] | fluorescence slope [4] | NADPH fluorescence slope [5] | slope [6] | inhibition [7] | inhibition [8]
Cn1c(=O)n(CC(=O)OCc2ccccc2)c(=O)c2c1nc1n2CCCN1C1CCCCC1 | 376 | 3.2% (inactive) | 0.2% (inactive) | 82.9 | 25.3% (inactive) | 92 | -0.479 (inactive) | -1.8e-05 (inactive) | 0.00618 (inactive) | -2.49% (inactive) | 17.2% (inactive)
Cn1c(C(=O)N2CCCC(C(=O)NCCCc3ccccc3)C2)cc2sccc21 (centres undefined) | 550 | -16.1% (inactive) | 6.7% (inactive) | 139 | -32.8% (inactive) | 103 | -0.256 (inactive) | 6.7e-06 (inactive) | 0.00472 (inactive) | 0.49% (inactive) | -2.49% (inactive)
CCOC(=O)N1CCN(C(=O)c2cccn3c(=O)c4sccc4nc23)CC1 | 502 | 1.1% (inactive) | -5.5% (inactive) | 102 | -5.7% (inactive) | 114 | -0.0756 (inactive) | 1.5e-05 (inactive) | 0.00326 (inactive) | -8.79% (inactive) | -5.35% (inactive)
CCOCCCNC(=O)CC1Oc2ccc(C)cc2NC1=O (centres undefined) | 595 | -6.2% (inactive) | 8.5% (inactive) | 107 | -6.5% (inactive) | 121 | -0.525 (inactive) | -3.6e-05 (inactive) | 0.00596 (inactive) | 5.01% (inactive) | 19.8% (inactive)
COc1ccc(N2CCN(CCNC(=O)CCS(=O)(=O)c3cccc4nsnc34)CC2)cc1 | 747 | -6.4% (inactive) | -23% (inactive) | 101 | 15% (inactive) | 109 | -0.598 (inactive) | -3.9e-05 (inactive) | 0.00466 (inactive) | 16.8% (inactive) | 15.8% (inactive)
CC(=O)NC(C(=O)NCC(N)=O)C(C)C (centres undefined) (HELM PEPTIDE1{[ac].[CC(C)C(N[*:1])C(=O)[*:2]].G.[am]}$$$$V2.0) | 517 | -15.2% (inactive) | -13.6% (inactive) | 89.2 | 9.9% (inactive) | 109 | -0.59 (inactive) | -3.6e-05 (inactive) | 0.00838 (inactive) | -3.54% (inactive) | -10.4% (inactive)
O=C(NCc1ccccn1)C(C(=O)c1ccc(F)cc1)n1ccccc1=O (centres undefined) | 531 | -1.5% (inactive) | 3.1% (inactive) | 70.7 | -117% (inactive) | 219 | -0.472 (inactive) | -3.8e-05 (inactive) | 0.0066 (inactive) | -10.6% (inactive) | 3.51% (inactive)
COc1cccc(NC(=O)N2CCCC2C(=O)NC(C)C)c1 (centres undefined) | 436 | 1.5% (inactive) | -4.5% (inactive) | 121 | -49.5% (inactive) | 114 | -0.601 (inactive) | -2.2e-05 (inactive) | 0.00309 (inactive) | 10.9% (inactive) | 13.7% (inactive)
CCn1c(SCC(=O)NC)nnc1C(C)C | 718 | -11.9% (inactive) | -4.5% (inactive) | 99.7 | -17.9% (inactive) | 104 | -0.307 (inactive) | -5.6e-05 (inactive) | 0.0053 (inactive) | 12.7% (inactive) | 0.106% (inactive)
COC(=O)c1[nH]c(C)c(/C(O)=C2\C(=O)C(=O)N(CCN3CCOCC3)C2c2cccs2)c1C (centres undefined) | 450 | -4.8% (inactive) | 2.2% (inactive) | 96.3 | -53.2% (inactive) | 126 | -0.254 (inactive) | -2.8e-05 (inactive) | 0.00576 (inactive) | 15.2% (inactive) | 11.2% (inactive)
O=C(CN1CCN(Cc2ccc3c(c2)OCO3)CC1)Nc1ccc2c(c1)OCCO2 | 248 | -3% (inactive) | 2.7% (inactive) | 75.7 | -19.1% (inactive) | 85.5 | -0.583 (inactive) | -4.2e-05 (inactive) | 0.00576 (inactive) | 0.946% (inactive) | 17.2% (inactive)
CCn1cc(C(=O)N2CCOCC2)c(=O)c2cc(S(=O)(=O)N(C)C3CCCCC3)ccc21 | 518 | 7.1% (inactive) | 3.9% (inactive) | 84.2 | -29.5% (inactive) | 87.7 | -0.581 (inactive) | -7.6e-06 (inactive) | 0.00672 (inactive) | 12.2% (inactive) | 28.4% (inactive)
Cc1ccc(-c2nn(-c3ccccc3)cc2CN(Cc2ccccc2)C(=O)CCC(=O)O)o1 | 329 | 7.1% (inactive) | -24.5% (inactive) | 107 | -66.8% (inactive) | 120 | -0.429 (inactive) | -2.6e-05 (inactive) | 0.00807 (inactive) | 12.8% (inactive) | 19.6% (inactive)
O=C(CNC(=O)c1cc2ccccc2o1)NCc1cccs1 | 420 | 3.6% (inactive) | -2.1% (inactive) | 107 | -57.3% (inactive) | 112 | -0.469 (inactive) | -1.5e-06 (inactive) | 0.0103 (inactive) | 5.59% (inactive) | 16.2% (inactive)
